# From PubChem BioAssay
# Active and inactive are the calls of the source.
# Legend:
# [1] = small molecules captured by biotinylated probe aFSTL3 – biochemical, small-molecule microarray, fluorescence 635/667, stem cell growth factor project, primary screen (AID 1064); details: higher = more signal;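 further: measures binding of the biotinylated anti-FSTL3 antibody to printed compounds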
# [2] = binders from COS7 lysate, DM2A8 probe, primary screen, torsin A project, cell lysate, small-molecule microarray, fluorescence 635/667 (AID 1065); details: higher = more signal, COS7 lysate expressing mutant human TOR1A
# [3] = small molecules captured by biotinylated probe aFGF2 – biochemical, small-molecule microarray, fluorescence 635/667, stem cell growth factor project, primary screen (AID 1067); details: higher = more signal;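 further: measures binding of biotinylated aFGF2 protein to printed compounds on slides; z-score merges feature fluorescence and signal-to-noise across triplicate slides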
# [4] = small molecules captured by biotinylated probe aFGF10 – biochemical, small-molecule microarray, fluorescence 635/667, stem cell growth factor project, primary screen (AID 1071); details: higher = more signal;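 further: score merges 667 nm spot intensity and signal to noise from triplicate slides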
# [5] = target: Neurogenic locus notch homolog protein 2 (Homo sapiens) (UniProt Q04721); test: small molecules binding Notch2 protein – biochemical, small-molecule microarray, 635 nm fluorescence, stem cell growth factors, primary screen (AID 1073); details: higher = more signal
# [6] = target: Pro-neuregulin-1, membrane-bound isoform (Homo sapiens) (UniProt Q02297); test: small molecules binding neuregulin-1 protein – biochemical, small-molecule microarray, fluorescence 635/667, psychiatric disease protein project, primary screen (AID 1075); details: NRG1 binding, 635 nm fluorescence, higher = more signal;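 further: score combines 667 nm spot fluorescence with signal to noise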
# [7] = tested on: Neuregulin-1 EGF-like domain; test: small molecules binding NRG1 EGF domain – biochemical, small-molecule microarray, 635 nm fluorescence, primary screen (AID 1081); details: higher = more signal;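 further: binding of the protein to compounds printed on small-molecule microarray slides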
# [8] = FRG1 expression reporter modulators in myotubes – cell-based, C2C12 myotubes, firefly/Renilla luciferase, luminescence, FRG1 inhibition for FSHD, primary screen (AID 1084); details: FRG1 promoter luciferase, higher = more signal, called active from +8 up or from −8 down
# [9] = small molecules captured by biotinylated probe aFST – biochemical, small-molecule microarray, fluorescence 635/667, stem cell growth factor project, primary screen (AID 1086); details: higher = more signal;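 further: score merges 667 nm fluorescence with signal-to-noise of each printed compound spot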
# [10] = binders of probe aHhip on microarray, primary screen, stem cell growth factor project, biochemical, small-molecule microarray, fluorescence 635/667 (AID 1087); details: higher = more signal;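 further: score merges spot fluorescence at 667nm with spot signal to noise ratio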
# [11] = tested on: PRMT1 (protein arginine N-methyltransferase 1); test: small molecules binding arginine methyltransferase PRMT1 – biochemical, small-molecule microarray, 635 nm fluorescence, primary screen (AID 1088); details: higher = more signal;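 further: binding of Prmt1 protein to compounds spotted on small-molecule microarray slides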
# [12] = growth effects on S. cerevisiae YJM789 – YJM789 clinical isolate, OD600, 24 h, basal, primary screen (AID 1089); details: higher = more signal, called active from +8 up or from −8 down;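 further: growth of clinical yeast isolate S. cerevisiae YJM 789 seeded 1000 cells per well; test concentration not given here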
# [13] = S. pombe growth modifiers, basal conditions – strain 972, OD600, 24 h, no modulator, primary screen (AID 1090);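 further: basal condition with compound alone and no growth modifier present; test concentration not given here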; details: S. pombe 972 growth, higher = more signal, called active from +8 up or from −8 down
# [14] = budding yeast growth modifiers under rapamycin – strain BY4716, OD600, 96 h, primary screen (AID 1091); further: test concentration not given here; details: S. cerevisiae BY4716 + rapamycin, higher = more signal, called active from +8 up or from −8 down
# [15] = target: Torsin-1A-interacting protein 2 (Homo sapiens) (UniProt Q8NFQ8); test: small molecules binding lysate-expressed LULL1 – cell lysate, human LULL1 lysate, 635/667 nm fluorescence, primary screen (AID 1092); details: small-molecule microarray, hLULL1 lysate binding, 635 nm fluorescence; higher = more signal;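 further: probe is lysate of COS7 cells overexpressing human LULL1; score merges per-feature 667 nm fluorescence with signal-to-noise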
# [16] = optical density change of DRC41 E. coli – strain DRC41, OD650, 24 h, E. coli filamentation project, primary screen (AID 1093);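 further: MC1000 strain lacking acrAB efflux and sulA so SOS filamentation is blocked; test concentration not given here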; details: E. coli DRC41 growth, higher = more signal, called active from +8 up or from −8 down
# [17] = probe aLefty2 binding to arrayed compounds – biochemical, biotinylated probe, 635/667 nm fluorescence, primary screen (AID 1094); details: small-molecule microarray, higher = more signal;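 further: score merges spot fluorescence near 667 nm with spot signal-to-noise ratio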
# [18] = tested on: Noggin (protein binding on small-molecule microarray); test: small molecules binding Noggin protein – biochemical, 635/667 nm fluorescence, primary screen (AID 1095); details: 635 nm fluorescence, higher = more signal;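 further: score merges 667 nm feature fluorescence with signal to noise over triplicate slides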
# [19] = target: Neurogenic locus notch homolog protein 3 (Homo sapiens) (UniProt Q9UM47); test: small molecules binding NOTCH3 protein – biochemical, 635/667 nm fluorescence, primary screen (AID 1096); details: small-molecule microarray, 635 nm fluorescence, higher = more signal
# [20] = probe aEGFR binding to arrayed compounds – biochemical, biotinylated probe, 635/667 nm fluorescence, primary screen (AID 1097); details: small-molecule microarray, higher = more signal;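 further: probe is a biotinylated anti-EGFR antibody binding compounds printed on slides; score combines fluorescence near 667 nm and signal to noise of each spot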
# Neurogenic locus notch homolog protein 3 (Homo sapiens), sequence (Q9UM47 whole entry, looked up): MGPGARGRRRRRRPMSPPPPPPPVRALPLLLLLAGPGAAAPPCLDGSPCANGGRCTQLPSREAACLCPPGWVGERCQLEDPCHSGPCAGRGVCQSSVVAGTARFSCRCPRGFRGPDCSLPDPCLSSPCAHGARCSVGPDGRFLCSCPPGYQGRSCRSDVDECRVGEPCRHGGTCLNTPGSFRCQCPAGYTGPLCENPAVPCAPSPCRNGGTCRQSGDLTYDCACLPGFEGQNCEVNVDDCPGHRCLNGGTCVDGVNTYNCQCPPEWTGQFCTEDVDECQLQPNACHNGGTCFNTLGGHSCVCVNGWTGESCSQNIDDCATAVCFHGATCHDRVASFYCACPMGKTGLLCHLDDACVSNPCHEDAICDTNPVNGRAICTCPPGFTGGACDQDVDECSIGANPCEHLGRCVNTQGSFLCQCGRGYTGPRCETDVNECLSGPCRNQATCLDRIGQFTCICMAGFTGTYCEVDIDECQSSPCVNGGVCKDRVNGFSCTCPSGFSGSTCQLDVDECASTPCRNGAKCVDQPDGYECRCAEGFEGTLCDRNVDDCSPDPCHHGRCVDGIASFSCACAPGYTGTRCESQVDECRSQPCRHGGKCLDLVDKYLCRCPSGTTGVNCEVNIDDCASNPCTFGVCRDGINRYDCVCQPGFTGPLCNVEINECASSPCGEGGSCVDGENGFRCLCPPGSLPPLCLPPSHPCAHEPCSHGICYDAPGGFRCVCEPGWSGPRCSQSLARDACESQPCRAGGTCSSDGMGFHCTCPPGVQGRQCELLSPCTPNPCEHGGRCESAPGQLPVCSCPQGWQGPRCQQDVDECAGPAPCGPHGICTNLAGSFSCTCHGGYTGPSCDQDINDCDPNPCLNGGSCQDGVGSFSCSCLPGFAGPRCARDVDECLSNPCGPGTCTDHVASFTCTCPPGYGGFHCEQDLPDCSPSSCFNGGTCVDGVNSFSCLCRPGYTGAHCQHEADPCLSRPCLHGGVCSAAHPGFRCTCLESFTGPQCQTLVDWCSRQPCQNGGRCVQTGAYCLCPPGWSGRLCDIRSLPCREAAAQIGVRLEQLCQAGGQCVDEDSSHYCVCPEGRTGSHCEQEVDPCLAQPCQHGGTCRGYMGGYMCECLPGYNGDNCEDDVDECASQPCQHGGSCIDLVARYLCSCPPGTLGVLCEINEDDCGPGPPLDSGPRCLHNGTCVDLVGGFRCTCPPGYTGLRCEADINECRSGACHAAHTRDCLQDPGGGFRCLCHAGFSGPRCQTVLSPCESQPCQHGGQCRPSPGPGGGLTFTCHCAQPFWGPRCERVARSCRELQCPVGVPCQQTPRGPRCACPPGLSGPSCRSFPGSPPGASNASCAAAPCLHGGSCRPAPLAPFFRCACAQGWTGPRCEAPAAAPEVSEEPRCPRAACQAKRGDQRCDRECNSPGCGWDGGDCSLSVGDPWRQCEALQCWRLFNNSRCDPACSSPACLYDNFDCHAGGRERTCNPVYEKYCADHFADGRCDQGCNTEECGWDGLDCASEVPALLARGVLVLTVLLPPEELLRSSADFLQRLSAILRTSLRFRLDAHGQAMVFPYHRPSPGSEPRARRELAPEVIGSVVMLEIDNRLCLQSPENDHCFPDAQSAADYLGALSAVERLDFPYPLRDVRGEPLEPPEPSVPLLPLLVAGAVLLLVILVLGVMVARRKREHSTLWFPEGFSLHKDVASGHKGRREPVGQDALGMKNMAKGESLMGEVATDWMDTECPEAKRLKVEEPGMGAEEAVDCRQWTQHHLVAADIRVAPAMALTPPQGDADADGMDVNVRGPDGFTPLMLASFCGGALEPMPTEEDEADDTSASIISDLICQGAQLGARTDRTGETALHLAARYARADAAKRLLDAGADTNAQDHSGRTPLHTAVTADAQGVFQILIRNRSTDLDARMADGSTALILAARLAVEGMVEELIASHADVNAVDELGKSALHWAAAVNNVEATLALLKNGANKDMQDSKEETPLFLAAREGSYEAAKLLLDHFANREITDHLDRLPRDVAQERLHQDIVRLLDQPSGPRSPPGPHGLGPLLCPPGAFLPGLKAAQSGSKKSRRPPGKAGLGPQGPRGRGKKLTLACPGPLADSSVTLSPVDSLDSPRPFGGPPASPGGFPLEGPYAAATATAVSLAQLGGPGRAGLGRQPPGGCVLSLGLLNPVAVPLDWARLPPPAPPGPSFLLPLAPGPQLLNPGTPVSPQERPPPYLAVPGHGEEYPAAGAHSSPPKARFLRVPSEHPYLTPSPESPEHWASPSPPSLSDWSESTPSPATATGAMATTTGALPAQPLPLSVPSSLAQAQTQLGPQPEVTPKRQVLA
# Torsin-1A-interacting protein 2 (Homo sapiens), sequence (Q8NFQ8 whole entry, looked up): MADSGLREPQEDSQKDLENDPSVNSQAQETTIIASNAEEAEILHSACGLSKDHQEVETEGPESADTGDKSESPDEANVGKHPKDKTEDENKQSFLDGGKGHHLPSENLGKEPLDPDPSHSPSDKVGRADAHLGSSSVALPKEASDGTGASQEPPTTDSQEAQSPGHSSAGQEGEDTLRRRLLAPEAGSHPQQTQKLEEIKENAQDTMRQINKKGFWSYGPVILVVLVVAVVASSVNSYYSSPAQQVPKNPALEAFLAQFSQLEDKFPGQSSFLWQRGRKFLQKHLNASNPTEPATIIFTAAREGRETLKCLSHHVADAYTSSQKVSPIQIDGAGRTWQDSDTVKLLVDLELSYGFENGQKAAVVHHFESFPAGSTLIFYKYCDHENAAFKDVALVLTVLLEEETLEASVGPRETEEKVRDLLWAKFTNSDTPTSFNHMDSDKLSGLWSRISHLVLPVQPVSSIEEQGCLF
# Pro-neuregulin-1, membrane-bound isoform (Homo sapiens), sequence (Q02297 whole entry, looked up, the tested form may be a part, canonical isoform): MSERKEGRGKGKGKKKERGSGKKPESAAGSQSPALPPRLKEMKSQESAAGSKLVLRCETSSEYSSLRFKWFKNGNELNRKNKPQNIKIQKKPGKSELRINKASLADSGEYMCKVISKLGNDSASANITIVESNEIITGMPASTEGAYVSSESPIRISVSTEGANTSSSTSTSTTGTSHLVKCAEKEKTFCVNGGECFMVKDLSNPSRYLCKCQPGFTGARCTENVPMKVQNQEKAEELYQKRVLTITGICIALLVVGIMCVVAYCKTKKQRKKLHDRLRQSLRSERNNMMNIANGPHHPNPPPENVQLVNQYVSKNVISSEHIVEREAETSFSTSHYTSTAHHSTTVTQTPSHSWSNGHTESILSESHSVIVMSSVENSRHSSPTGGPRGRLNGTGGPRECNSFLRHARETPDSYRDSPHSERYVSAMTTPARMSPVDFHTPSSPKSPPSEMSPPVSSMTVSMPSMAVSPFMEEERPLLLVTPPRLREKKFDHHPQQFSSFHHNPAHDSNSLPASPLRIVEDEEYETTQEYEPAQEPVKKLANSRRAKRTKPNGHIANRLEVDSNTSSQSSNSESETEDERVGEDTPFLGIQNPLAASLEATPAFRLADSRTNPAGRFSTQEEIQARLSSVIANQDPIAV
Structure (SMILES),composite z-score [1],composite z-score [2],composite z-score [3],composite z-score [4],composite z-score [5],composite z-score [6],composite z-score [7],z-score [8],composite z-score [9],composite z-score [10],composite z-score [11],z-score [12],z-score [13],z-score [14],composite z-score [15],z-score [16],composite z-score [17],composite z-score [18],composite z-score [19],composite z-score [20]
C=C/C=C/[C@H]1C(=C)CN([C@@H](Cc2ccccc2)C(=O)OC)[C@@H]1[C@H](O)Cc1ccccc1,0.042,-0.951,-0.203,-0.189,-1.06,-0.824,-0.5,-0.164 (inactive),-0.364,-0.455,-0.473,-0.15 (inactive),-1.35 (inactive),-0.557 (inactive),0.428,0.311 (inactive),-0.149,-0.219,-0.0424,-0.316
C=CCOC(=O)[C@@H]1[C@H]2C(=O)O[C@H](c3ccccc3)[C@H](c3ccccc3)N2[C@H](c2ccc(OCCOC(=O)[C@@H]3C[C@@H]4C(=O)N[C@@H](CCCC[N+](C)(C)C)C(=O)N4[C@@H]3c3cccc(OCCO)c3)cc2)[C@@]12C(=O)Nc1ccc(I)cc12,0.443,0.54,0.0378,0.291,0.872,0.498,1.23,3.07 (inactive),0.493,-0.117,1.56,1.02 (inactive),-0.945 (inactive),0.115 (inactive),2.94,-0.674 (inactive),-0.0063,1.47,1.13,0.0321
COc1cc2c(cc1O)C(C1CC1)N(Cc1cc3c(cc1Br)OCO3)CC2 (stereo not given),0.423,0.97,-0.119,-0.974,-0.695,0.502,1.02,1.21 (inactive),-0.734,-0.394,-0.221,0.19 (inactive),-3.12 (inactive),-0.24 (inactive),1.61,-1.91 (inactive),-0.209,-0.774,-0.346,-0.363
Cc1ccc(S[C@]2(C(=O)NCCN3CCOCC3)CC(=O)N(Cc3ccccc3Cl)[C@@H]2c2ccc(CO)cc2)cc1,0.268,-0.159,-0.0083,0.701,-0.32,0.956,1.15,-0.0709 (inactive),-0.0909,-0.0994,-0.241,-1.17 (inactive),-0.895 (inactive),-0.812 (inactive),3.07,0.149 (inactive),-0.057,-0.157,0.201,-0.128
C=C(/C(=C/C[C@@H](OC(C)=O)c1ccc(OCCO)cc1)c1cnc2ccccc2c1)C(C)C,-0.0854,0.769,-0.073,0.164,0.205,0.213,0.946,-1.06 (inactive),0.142,-0.0645,1.26,-0.0424 (inactive),-1.56 (inactive),-0.234 (inactive),1.06,0.762 (inactive),-0.197,0.655,0.676,-0.146
